Bioassay records deposited in PubChem by The Scripps Research Institute Molecular Screening Center.
NCOA2 inhibitor: human SRC2 (NCOA2) inhibition; Q15596; actives 0.17% (n = 370,000); inhibition, % at 9 µM; AID 651957; HEK293 GAL4-SRC2 luciferase reporter, luminescence;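 active = inhibition above the mean inhibition of all tested compounds plus 3 SD, set per campaign, cut at about 52% in these data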
SRC1 inh: inhibitors of human steroid receptor coactivator 1 (SRC1); HEK293 GAL4-SRC1 luciferase reporter, luminescence; inhibition, % at 3.6 µM; actives 0.12% (n = 360,000); AID 588354;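 active = inhibition above the campaign mean plus 3 SD, with each screening campaign given its own cutoff, cut at about 60% in these data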
COUP-TFII inh: NR2F2 (human) inhibition, primary screen | actives 0.7% (n = 370,000) | HEK293T NGFI-A luciferase reporter, luminescence | AID 686940 | inhibition, % at 8.6 µM | P24468;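 active = inhibition above a per-plate cutoff, mean inhibition of test wells between control levels plus 3 SD, cut at about 38% in these data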;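 also: cells cotransfected with COUP-TFII expression vector driving the NGFI-A reporter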
Target sequence (P24468 whole entry, looked up): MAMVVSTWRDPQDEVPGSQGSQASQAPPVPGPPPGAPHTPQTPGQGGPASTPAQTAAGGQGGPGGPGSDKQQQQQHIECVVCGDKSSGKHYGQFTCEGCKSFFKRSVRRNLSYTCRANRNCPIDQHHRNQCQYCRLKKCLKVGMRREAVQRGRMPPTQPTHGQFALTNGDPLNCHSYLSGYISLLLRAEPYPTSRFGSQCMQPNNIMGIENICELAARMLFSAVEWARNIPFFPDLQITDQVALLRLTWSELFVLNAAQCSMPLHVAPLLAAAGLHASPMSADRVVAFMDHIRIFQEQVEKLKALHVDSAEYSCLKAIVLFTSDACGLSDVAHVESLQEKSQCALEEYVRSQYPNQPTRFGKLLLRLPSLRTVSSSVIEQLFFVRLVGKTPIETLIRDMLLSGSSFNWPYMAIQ
NR5A2 inv ag: inverse agonists of human LRH-1 (NR5A2); O00482; HEK293T StAR-luciferase reporter, LRH-1 transfected, 24 h; inhibition, % at 3.6 µM; actives 0.13% (n = 360,000); AID 602396;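 active = inhibition above the mean inhibition of all tested compounds plus 3 SD, cut at about 73% in these data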
NCOA3 inh: inhibitors of human steroid receptor coactivator 3 (SRC3) | Q9Y6Q9 | HEK293 GAL4-SRC3 luciferase reporter, luminescence | inhibition, % at 3.6 µM | actives 0.17% (n = 360,000) | AID 588352;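 active = inhibition above a per-campaign cutoff, the mean of all compounds plus 3 SD, cut at about 60% in these data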;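 also: higher means less SRC3-driven luciferase light from the GAL4 reporter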
Gal4-VP16 ctr: VP16 inhibition counter-screen for COUP-TFII; actives 25% (n = 2,500); inhibition, % at 8.5 µM; HEK293 Gal4-VP16 luciferase reporter, luminescence; shares compounds with COUP-TFII inh; AID 687007; in the data active = inhibition above about 13%
NR2F2 inh conf: COUP-TFII (NR2F2) inhibition, confirmation assay; shares compounds with COUP-TFII inh; HEK293 NGFI-A luciferase reporter, luminescence; inhibition, % at 8.5 µM; actives 45% (n = 2,500);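 active = mean inhibition over three repeats above a set limit taken from the earlier primary screen, cut at about 38% in these data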
A number is an active result; n = inactive; x = no result shown. This is a sample that favours compounds with a hit; in the whole collection about 0.81% have one here.

SMILES	NCOA2 inhibitor	SRC1 inh	COUP-TFII inh	NR5A2 inv ag	NCOA3 inh	Gal4-VP16 ctr	NR2F2 inh conf
COC(=O)c1cc2ccsc2n1Cc1nc(-c2ccc(OC)cc2)oc1C	n	n	n	n	n	x	x
Cc1ccc(S(=O)(=O)c2cccc(S(=O)(=O)N3CCCC3)c2)cc1S(=O)(=O)N1CCCC1	n	n	61.2	n	n	n	n
CCOC(=O)[C@]12CCC=C1N(Cc1cccc3ccccc13)C(=O)[C@H](CC(=O)NCc1ccc(OC)c(OC)c1)C2	n	x	37	n	x	n	n
COc1ccc(/C=N/OCC(=O)NC(c2ccccc2)c2ccccc2)cc1OC	n	n	61	n	n	n	62
Cc1onc(-c2ccccc2Cl)c1C(=O)Nc1cccc2cccnc12	n	n	43.0	n	n	n	n
O=C(N1CCOCC1)N1CC[C@H]2[C@H](CCCN2Cc2cc(F)cc(F)c2)C1	n	x	n	x	x	x	x
CSc1ccccc1OCc1cc(C(=O)N2CCC(c3ccncc3)CC2)no1	n	n	58.0	n	n	n	51.4
Clc1ccccc1OCCCn1ccnc1	n	n	n	n	n	x	x
COc1ccc(S[C@]2(C(=O)N3CCN(C(C)=O)CC3)CC(=O)N(C(=O)c3ccccc3)[C@@H]2c2ccc(OC)cc2)cc1	n	x	n	x	x	x	x
Cc1ccc(C2=[N+]([O-])C3(CCCCC3=O)N(O)C2(C)C)cc1 (centres undefined)	78.3	n	80.2	n	n	n	n
Cc1oc(-c2ccc(Cl)cc2)nc1CN1CCCC(C(=O)N2CCN(C(=O)c3ccco3)CC2)C1 (centres undefined)	n	n	74	n	n	14	63
O=C(CSc1nnc(-c2ccco2)n1-c1ccc(Cl)cc1)Nc1ccc(S(=O)(=O)Nc2nccs2)cc1	n	x	n	x	x	x	x
CC1CC(C)C[N+](=C2C=C(N3CCCC3)CC(C)(C)C2)C1 (centres undefined)	n	n	62	n	n	15	59
CC(C)(C)c1ccc(C(=O)Nc2ccc(CN3CCS(=O)(=O)CC3)cc2)cc1	n	n	47	n	n	n	n
NC(=S)NN=C1c2cc(OCCN3CCOCC3)ccc2-c2ccc(OCCN3CCOCC3)cc21	n	73	68	75	n	n	80
CC(=O)c1c(C)oc2ccc(N(C(C)=O)S(=O)(=O)c3cccc4cccnc34)cc12	n	n	38	n	n	n	n
Fc1ccc(COc2ccc(Br)cc2CNCc2ccncc2)cc1	n	n	n	n	n	x	x
CC(C)(C)c1ccc(S(=O)(=O)NCC2CCN(C(=O)C(=O)c3cccs3)CC2)cc1	n	x	n	x	x	x	x
O=C(N[C@@H](Cc1ccccc1)C(=O)N1CCC2CCN(S(=O)(=O)c3ccccc3)CC21)[C@@H]1CCCN1 (some centres undefined)	n	x	n	x	x	x	x
Cc1ccc(-c2nnc(SCC(=O)c3ccc(O)c(O)c3)n2-c2ccc(Cl)cc2)cc1	n	x	n	x	x	x	x
COC(=O)[C@]12C[C@H](CC(=O)N3CCC(c4ccccc4)CC3)C(=O)N(Cc3ccco3)C1=C[C@H](C(C)(C)C)O[C@@H]2C	n	x	n	x	x	x	x
CC[n+]1c(/C=C2/C=C(C)CC(C)C2)sc2ccccc21 (centres undefined)	n	n	n	n	n	x	x
O=C(O)c1ccc(CSc2nnc(COc3ccccc3)o2)cc1	n	n	n	n	n	x	x
Cc1c(C=O)c2ccccc2n1CCOc1ccccc1F	n	n	45	n	n	n	n
Cc1ccc(-c2nnc(NC(=O)COc3ccc(F)cc3Cl)o2)cc1C	x	x	n	x	x	x	x
SMILES	NCOA2 inhibitor	SRC1 inh	COUP-TFII inh	NR5A2 inv ag	NCOA3 inh	Gal4-VP16 ctr	NR2F2 inh conf
Cc1cccc(CNc2ncnc3ccc(-c4ccoc4)cc23)c1	n	n	n	n	n	x	x
CCOC(=O)C1(Cc2ccc(Cl)cc2)CCN(C(=O)c2sc(C)nc2C)CC1	n	n	42.2	n	n	n	n
Cc1ccc(C)c(C(=O)OCC(=O)Nc2cccc(S(=O)(=O)N3CCCCC3)c2)c1	n	n	43.3	n	n	n	n
Cc1nc(N2CCN(C(=O)COc3ccccc3C)CC2)c2c3c(sc2n1)CCCC3	x	x	75.7	x	x	n	n
COC(=O)[C@]12CCCCC=C1N(Cc1ccc(OC)cc1)C(=O)[C@@H]2CC(=O)N1CCN(C(=O)c2ccco2)CC1	n	x	n	x	x	x	x
COc1ccc(-c2noc(CCCCC(=O)N3CCN(c4cc(C)ccc4C)CC3)n2)cc1	n	n	82.0	n	n	21.7	65.2
O=C(Nc1ccc(Cl)cn1)C1CCN(S(=O)(=O)c2cccs2)CC1	n	n	53	n	n	n	n
O=C1C=CC2C3C(=O)N(c4ccccc4)C(=O)C3C1N2Cc1ccccc1 (centres undefined)	74.8	n	60.1	n	n	16.9	n
COc1ccccc1C(=O)NC1CCCCN(Cc2ccc(C)cc2)C1=O (centres undefined)	n	x	n	x	x	x	x
Cc1ccc[n+](CC(=O)Nc2cc(C(F)(F)F)ccc2Cl)c1	n	n	n	n	n	x	x
COc1ccc2[nH]c(=O)c3c(c2c1)OC(C)(C)C=C3	63	n	44	n	n	n	n
COc1cccc(C2CC=C(C(=O)O)CN2S(=O)(=O)c2ccc(C)cc2)c1 (centres undefined)	n	x	n	x	x	x	x
CCn1c(/C=C/c2c[nH]c3ccccc23)nc2ccccc2c1=O	n	n	n	n	n	x	x
COc1ccc(C(=O)Nc2ccc(NC(=O)c3ccccc3)cc2)cc1S(=O)(=O)N1CCOCC1	n	n	n	n	n	x	x
O=C(Nc1cccs1)OC1CC2CC1[C@H]1CCCCN1C2 (some centres undefined)	n	x	n	x	x	x	x
O=C(c1ccccc1)c1ccc(Cn2cc(-c3ccccc3)nn2)cc1	n	n	38	n	n	n	n
Cc1ccc(S(=O)(=O)N(C)c2ccc(OCC(=O)Nc3nc4ccccc4s3)cc2)cc1	n	n	39	n	n	n	n
C[n+]1c2n(c3ccccc31)N=C(c1cc(C(C)(C)C)c(O)c(C(C)(C)C)c1)CS2	n	n	81	79	n	29	87
CCN(c1cccc(C(F)(F)F)c1)S(=O)(=O)c1ccc2c(c1)CCN2C(C)=O	n	n	47	n	n	n	n
CCCCC(=O)NC(c1ccccc1OC)c1ccc2cccnc2c1O (centres undefined)	n	n	n	n	n	x	x
CN(C)c1ccc(/C=N/NC(=O)c2ccccn2)cc1	n	n	n	n	n	x	x
O=C(N[C@H](C(=O)N1CCC[C@H]1C(=O)NCCc1ccccc1Cl)C1CCCCC1)c1ccc(Cl)c(Cl)c1	n	x	n	x	x	x	x
Oc1ccc(Oc2ccc3c(C(F)(F)F)cc(C(F)(F)F)nc3n2)cc1	n	n	49.2	n	n	n	37.4
